PubChem BioAssay AID504321 (NMMLSC, 2011)
Calls of active or inactive are those of the source.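 How the source made its calls: active means GFP response vs DMSO above 150% with enough events counted; inconclusive means fewer than 70 events counted for a yeast strain; inactive means the rest.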

Assay: yeast MEP2-GFP fusion level changes, TOR pathway – flow cytometry, third cherry pick, S. cerevisiae, confirmation (AID 504321);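 further: median per-cell GFP fluorescence by flow cytometry across all yeast cells; ratio of sample to DMSO median GFP so 100% equals the DMSO level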
Conditions: S. cerevisiae MEP2-GFP strain, 3 h, at 10 µM, stronger effect = higher value

Row | SMILES | GFP response vs DMSO
1 | O=C(/C=C/Nc1cccc(O)c1)c1ccccc1 | 112% (inactive)
2 | Oc1ccc(Cl)c2cccnc12 | 101% (inactive)
3 | COc1ccccc1OCc1cc(C(=O)N2CCN(C)C(c3ccccc3)C2)no1 (centres undefined) | 110% (inactive)
4 | C=CCNc1ncnc2ccccc12 | 114% (inactive)
5 | CC(=O)NC(C)c1cc(Cl)c2cccnc2c1O (centres undefined) | 99% (inactive)
6 | CNc1cccc2c1C(=O)c1ccccc1C2=O | 114% (inactive)
7 | Cn1c(NCCO)nc2c(c1=O)C1(CCCCC1)Cc1ccccc1-2 | 108% (inactive)
8 | COc1ccccc1-c1cc(C(F)(F)F)nc(S(=O)(=O)CCCC(=O)NC(C)C)n1 | 110% (inactive)
9 | COCCCNc1nc(N)c([N+](=O)[O-])c(Nc2cc(OC)ccc2OC)n1 | 110% (inactive)
10 | OCc1ccc(O)c2ncccc12 | 99% (inactive)
11 | COc1ccc(OC)c2c(C)cc(C)nc12 | 108% (inactive)
12 | CC(=O)C(Cl)C(=O)Nc1ccccc1 (centres undefined) | 118% (inactive)
13 | Nc1c(C(=O)O)ccc2c1C(=O)c1ccccc1C2=O | 127% (inactive)
14 | CC(C)Nc1ncnc2ccc(Br)cc12 | 112% (inactive)
15 | Cc1ccc2c(Cl)cc(Cl)c(OCC(=O)O)c2n1 | 108% (inactive)
16 | C/C(=C\C(=O)c1ccccc1)Nc1cccc(O)c1 | 110% (inactive)
17 | Cn1c(NCCCO)nc2c(c1=O)C1(CCCCC1)Cc1ccccc1-2 | 112% (inactive)
18 | COc1ccccc1-c1cc(C(F)(F)F)nc(S(C)(=O)=O)n1 | 142% (inactive)
19 | Cc1ccc2c(Cl)cc(Cl)c(O)c2n1 | 168% (active)
20 | CC1=NNC(=O)/C1=C\c1cn(-c2ccccc2)nc1-c1ccc(F)cc1 | 131% (inactive)

Row | SMILES | GFP response vs DMSO
21 | Cc1ccc(C(=O)/C=C/Nc2cccc(O)c2)cc1 | 116% (inactive)
22 | CCN(CC)c1ncnc2ccc(Br)cc12 | 114% (inactive)
23 | CC1=CN2C(=N)/C(=C/c3ccco3)C(=O)N=C2S1 | 105% (inactive)
24 | O=C(O)c1ccccc1-c1ccccc1C(=O)Nc1ccc(-c2nc3cc(Cl)ccc3o2)cc1 | 116% (inactive)
25 | O=C(N/N=C/c1ccccc1F)c1cccc2ccccc12 | 108% (inactive)
26 | CC(=O)Nn1cnc2c(c1=O)C1(CCCCC1)Cc1ccccc1-2 | 114% (inactive)
27 | CCCCC(=O)NCCc1cc2c(OC)ccc(OC)c2[nH]c1=O | 108% (inactive)
28 | COc1cccc2c(Cl)c(CCCl)c(C)nc12 | 101% (inactive)
29 | CC(=O)CC(=O)Nc1ccc(C(N)=O)cc1 | 112% (inactive)
30 | OCCNc1ncnc2ccc(Br)cc12 | 101% (inactive)
31 | COc1cc(OC)cc(C(=O)Nc2ccc(-c3nc4ccccc4o3)cc2)c1 | 110% (inactive)
32 | Cc1ccc2c(C)ccc(O)c2n1 | 114% (inactive)
33 | O=C(N/N=C/c1ccccc1O)c1cccc2ccccc12 | 110% (inactive)
34 | Oc1ccc(F)c2cccnc12 | 116% (inactive)
35 | O=C(O)c1ccc2cccnc2c1O | 101% (inactive)
36 | Cc1cn2c(N)c(C=C3C=C(Cl)C(=O)C(Cl)=C3)c(=O)nc2s1 | 112% (inactive)
37 | CCOC(=O)CS(=O)(=O)c1nc(-c2ccccc2)cc(C(F)(F)F)n1 | 151% (active)
38 | Cc1ccc(C(=O)Nc2nc(-c3ccccn3)cs2)o1 | 103% (inactive)
39 | COc1cccc(OCc2cc(C(=O)N3CCN(C)C(c4ccccc4)C3)no2)c1 (centres undefined) | 108% (inactive)
